# From the supplement of paper PMC8728848
# This is one part of a sample in which the strongest signals are shown more often than they occur.
# What was measured:
# Test in all cases: glycan array binding signal (z-score within array); higher = stronger binding
# Conditions in all cases: glycan notation: IUPAC condensed, linker removed
# [1] = biological target: Fuc(a1-2)Gal(b1-3)GalNAc(a1-3)[Fuc(a1-2)]Gal(b1-4)GlcNAc
# Summary of the method: (§1)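 Glycan array data came from 3228 arrays in the Consortium for Functional Glycomics database, and only arrays with an available protein sequence were kept. Glycan names were put into IUPAC-condensed notation, and columns mapping to the same glycan were averaged. The binding signal is a within-array Z-score, averaged across arrays of one protein sequence run at different concentrations or buffers and across linkers. A negative Z-score can be read as non-binding.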
# [2] = biological target: Fuc(a1-2)Gal(b1-4)GlcNAc(b1-2)Man(a1-3)[Fuc(a1-2)Gal(b1-4)GlcNAc(b1-2)Man(a1-6)]Man(b1-4)GlcNAc(b1-4)[Fuc(a1-6)]GlcNAc
# Summary of the method: as §1
# [3] = biological target: Fuc(a1-2)Gal(b1-4)[Fuc(a1-3)]GlcNAc(b1-2)[Fuc(a1-2)Gal(b1-4)[Fuc(a1-3)]GlcNAc(b1-4)]Man(a1-3)[Fuc(a1-2)Gal(b1-4)[Fuc(a1-3)]GlcNAc(b1-2)Man(a1-6)]Man(b1-4)GlcNAc(b1-4)GlcNAc
# Summary of the method: as §1
# [4] = biological target: Fuc(a1-2)Gal(b1-4)[Fuc(a1-3)]GlcNAc(b1-3)Gal(b1-4)[Fuc(a1-3)]GlcNAc(b1-3)Gal(b1-4)[Fuc(a1-3)]GlcNAc
# Summary of the method: as §1
# [5] = biological target: Fuc(a1-2)Gal6S(b1-3)GlcNAc6S
# Summary of the method: as §1
# [6] = biological target: Fuc(a1-2)[Gal(a1-3)]Gal(b1-4)GlcNAc(b1-2)Man
# Summary of the method: as §1
# [7] = biological target: Fuc(a1-3)GlcNAc
# Summary of the method: as §1
# [8] = biological target: Fuc(a1-3)[Gal(b1-4)]GlcNAc
# Summary of the method: as §1
# [9] = biological target: Fuc(a1-3)[GalNAc(b1-4)]GlcNAc
# Summary of the method: as §1
# [10] = biological target: Gal(a1-3)Gal(b1-3)[Fuc(a1-4)]GlcNAc(b1-2)Man(a1-3)[Gal(a1-3)Gal(b1-3)[Fuc(a1-4)]GlcNAc(b1-2)Man(a1-6)]Man(b1-4)GlcNAc(b1-4)GlcNAc
# Summary of the method: as §1
# [11] = biological target: Gal(a1-3)Gal(b1-4)Glc
# Summary of the method: as §1
# [12] = biological target: Gal(a1-3)[Gal(a1-4)]Gal(b1-4)GlcNAc
# Summary of the method: as §1
# [13] = biological target: Gal(b1-3)GlcNAc(b1-6)Gal(b1-4)GlcNAc
# Summary of the method: as §1
# [14] = biological target: Gal(b1-4)GlcNAc(b1-3)Gal(b1-3)GlcNAc
# Summary of the method: as §1
# [15] = biological target: Gal(b1-4)GlcNAc(b1-3)Gal(b1-4)GlcNAc(b1-2)Man(a1-3)[Gal(b1-4)GlcNAc(b1-3)Gal(b1-4)GlcNAc(b1-2)Man(a1-6)]Man(b1-4)GlcNAc(b1-4)GlcNAc
# Summary of the method: as §1
# [16] = biological target: Gal(b1-4)GlcNAc(b1-3)Gal(b1-4)GlcNAc(b1-3)Gal(b1-4)GlcNAc
# Summary of the method: as §1
# [17] = biological target: Gal(b1-4)GlcNAc(b1-3)Gal(b1-4)GlcNAc(b1-3)Gal(b1-4)GlcNAc(b1-2)Man(a1-3)[Gal(b1-4)GlcNAc(b1-3)Gal(b1-4)GlcNAc(b1-3)Gal(b1-4)GlcNAc(b1-2)Man(a1-6)]Man(b1-4)GlcNAc(b1-4)GlcNAc
# Summary of the method: as §1
# [18] = biological target: Gal(b1-4)GlcNAc(b1-3)Gal(b1-4)GlcNAc(b1-3)Gal(b1-4)GlcNAc(b1-3)Gal(b1-4)GlcNAc(b1-2)[Gal(b1-4)GlcNAc(b1-3)Gal(b1-4)GlcNAc(b1-3)Gal(b1-4)GlcNAc(b1-3)Gal(b1-4)GlcNAc(b1-6)]Man(a1-6)[Gal(b1-4)GlcNAc(b1-3)Gal(b1-4)GlcNAc(b1-3)Gal(b1-4)GlcNAc(b1-3)Gal(b1-4)GlcNAc(b1-2)Man(a1-3)]Man(b1-4)GlcNAc(b1-4)[Fuc(a1-6)]GlcNAc
# Summary of the method: as §1
# [19] = biological target: Gal(b1-4)GlcNAc(b1-3)Gal(b1-4)GlcNAc(b1-3)Gal(b1-4)GlcNAc(b1-3)Gal(b1-4)GlcNAc(b1-3)Gal(b1-4)GlcNAc(b1-2)[Gal(b1-4)GlcNAc(b1-3)Gal(b1-4)GlcNAc(b1-3)Gal(b1-4)GlcNAc(b1-3)Gal(b1-4)GlcNAc(b1-3)Gal(b1-4)GlcNAc(b1-6)]Man(a1-6)[Gal(b1-4)GlcNAc(b1-3)Gal(b1-4)GlcNAc(b1-3)Gal(b1-4)GlcNAc(b1-3)Gal(b1-4)GlcNAc(b1-3)Gal(b1-4)GlcNAc(b1-2)Man(a1-3)]Man(b1-4)GlcNAc(b1-4)[Fuc(a1-6)]GlcNAc
# Summary of the method: as §1
# [20] = biological target: Gal(b1-4)GlcNAc(b1-6)Gal(b1-4)GlcNAc
# Summary of the method: as §1
# [21] = biological target: Gal3S(b1-3)GlcNAc
# Summary of the method: as §1
# [22] = biological target: Gal3S6S(b1-4)GlcNAc6S
# Summary of the method: as §1
# [23] = biological target: GalNAc(b1-4)GlcNAc(b1-2)Man(a1-3)[GalNAc(b1-4)GlcNAc(b1-2)Man(a1-6)]Man(b1-4)GlcNAc(b1-4)GlcNAc
# Summary of the method: as §1
# [24] = biological target: GlcNAc(a1-4)Gal(b1-4)GalNAc
# Summary of the method: as §1
# [25] = biological target: GlcNAc(b1-3)Gal(b1-4)GlcNAc(b1-2)Man(a1-3)[GlcNAc(b1-3)Gal(b1-4)GlcNAc(b1-2)Man(a1-6)]Man(b1-4)GlcNAc(b1-4)[Fuc(a1-6)]GlcNAc
# Summary of the method: as §1
# [26] = biological target: GlcNAc(b1-3)Gal(b1-4)GlcNAc(b1-3)Gal(b1-4)GlcNAc(b1-2)Man(a1-3)[GlcNAc(b1-3)Gal(b1-4)GlcNAc(b1-3)Gal(b1-4)GlcNAc(b1-2)Man(a1-6)]Man(b1-4)GlcNAc(b1-4)GlcNAc
# Summary of the method: as §1
# [27] = biological target: GlcNAc(b1-3)Gal(b1-4)GlcNAc(b1-3)Gal(b1-4)GlcNAc(b1-2)Man(a1-3)[GlcNAc(b1-3)Gal(b1-4)GlcNAc(b1-3)Gal(b1-4)GlcNAc(b1-2)Man(a1-6)]Man(b1-4)GlcNAc(b1-4)[Fuc(a1-6)]GlcNAc
# Summary of the method: as §1
# [28] = biological target: GlcNAc6S(b1-3)Gal(b1-4)GlcNAc
# Summary of the method: as §1
# [29] = biological target: Kdn(a2-3)Gal(b1-3)GlcNAc
# Summary of the method: as §1
# [30] = biological target: Man(a1-2)Man(a1-3)[Man(a1-6)]Man(a1-6)[Man(a1-2)Man(a1-3)]Man(b1-4)GlcNAc(b1-4)GlcNAc
# Summary of the method: as §1
# [31] = biological target: Man(a1-2)Man(a1-6)[Man(a1-3)]Man(a1-6)[Man(a1-2)Man(a1-2)Man(a1-3)]Man
# Summary of the method: as §1
# [32] = biological target: Man(a1-3)[Man(a1-6)]Man(a1-6)[Man(a1-2)Man(a1-3)]Man(b1-4)GlcNAc(b1-4)GlcNAc
# Summary of the method: as §1
# [33] = biological target: Man(a1-3)[Man(a1-6)]Man(a1-6)[Man(a1-3)]Man(b1-4)GlcNAc(b1-4)GlcNAc
# Summary of the method: as §1
# [34] = biological target: Man(b1-4)GlcNAc
# Summary of the method: as §1
# [35] = biological target: Neu5Ac(a2-3)Gal(b1-3)GalNAc(b1-3)Gal(a1-4)Gal(b1-4)Glc
# Summary of the method: as §1
# [36] = biological target: Neu5Ac(a2-3)Gal(b1-3)GlcNAc(b1-2)Man
# Summary of the method: as §1
# [37] = biological target: Neu5Ac(a2-3)Gal(b1-4)GlcNAc
# Summary of the method: as §1
# [38] = biological target: Neu5Ac(a2-3)Gal(b1-4)GlcNAc(b1-2)Man(a1-3)[Neu5Ac(a2-3)Gal(b1-4)GlcNAc(b1-2)Man(a1-6)]Man(b1-4)GlcNAc(b1-4)[Fuc(a1-6)]GlcNAc
# Summary of the method: as §1
# [39] = biological target: Neu5Ac(a2-3)Gal(b1-4)GlcNAc(b1-2)[Neu5Ac(a2-3)Gal(b1-4)GlcNAc(b1-4)]Man(a1-3)[GlcNAc(b1-4)][Neu5Ac(a2-3)Gal(b1-4)GlcNAc(b1-4)Man(a1-6)]Man(b1-4)GlcNAc(b1-4)GlcNAc
# Summary of the method: as §1
# [40] = biological target: Neu5Ac(a2-3)Gal(b1-4)[Fuc(a1-3)]GlcNAc(b1-3)Gal(b1-4)[Fuc(a1-3)]GlcNAc(b1-3)Gal(b1-4)[Fuc(a1-3)]GlcNAc
# Summary of the method: as §1
# [41] = biological target: Neu5Ac(a2-3)[Neu5Ac(a2-6)]GalNAc
# Summary of the method: as §1
# [42] = biological target: Neu5Ac(a2-6)Gal(b1-4)GlcNAc(b1-2)Man(a1-3)[GlcNAc(b1-4)][Neu5Ac(a2-6)Gal(b1-4)GlcNAc(b1-2)Man(a1-6)]Man(b1-4)GlcNAc(b1-4)GlcNAc
# Summary of the method: as §1
# [43] = biological target: Neu5Ac(a2-8)Neu5Gc(a2-3)Gal(b1-4)GlcNAc
# Summary of the method: as §1
# [44] = biological target: Neu5Gc(b2-6)Gal(b1-4)GlcNAc
# Summary of the method: as §1
binder,measurement,setting,value
PX14379D-pdi-530-26-530 (Parabacteroides distasonis) (protein) DETVYDKLPADDFGQSTAELNALIGNSHNTMKKFWTEYMHLSECSGSMAVTPTRRGGDWYDGGQYREIYMHTWTSQTSRVKSAWKAATEAIGTCNEAIRKLQNSEILTEEEKAQDVADLRGVRAFWIYVMMDYWGNIPLLTEFHPTDKVFPGNSSRQEVFDWLIQEVEEIKDICPPATTENYGSFTQGAAYSLLAKLYLNAEAWGVTFSGNAYQKVIDNCDKVMAMGYILEPNWKDNFSVTNENSKEAILAATFSSSDTGNDGNVKNELHNNTLHYKDYLSLGITASGTWNGICAQPEYVRLFDEEDARLDGTFLTGLMIDKSTGKPIMTDHNNELNHTIDVNMIPGMEYDGTNWSAVEQHDGARCFKWEFASDLTSSMGNDFHIFRLADIYLMKAEALLRGGGSVSEATALVNTIRERGYGNSDHNYATVTLKEVQLERRLELAWEVYSRQDDIRFGCFTTGMWPQSNCERKADDYLKLLPVSQDAWQVNPNLKQNPGYAAFSK,glycan array binding signal (z-score),[1],-1.42
same,glycan array binding signal (z-score),[2],-0.233
same,glycan array binding signal (z-score),[3],-0.436
same,glycan array binding signal (z-score),[4],2.52
same,glycan array binding signal (z-score),[5],2.88
same,glycan array binding signal (z-score),[6],1.09
same,glycan array binding signal (z-score),[7],-0.715
same,glycan array binding signal (z-score),[8],-0.689
same,glycan array binding signal (z-score),[9],-0.221
same,glycan array binding signal (z-score),[10],2.48
same,glycan array binding signal (z-score),[11],-0.838
same,glycan array binding signal (z-score),[12],4.67
same,glycan array binding signal (z-score),[13],-1.22
same,glycan array binding signal (z-score),[14],-1.08
same,glycan array binding signal (z-score),[15],2.97
same,glycan array binding signal (z-score),[16],-0.298
same,glycan array binding signal (z-score),[17],1.92
same,glycan array binding signal (z-score),[18],3.06
same,glycan array binding signal (z-score),[19],1.59
same,glycan array binding signal (z-score),[20],0.063
same,glycan array binding signal (z-score),[21],-0.593
same,glycan array binding signal (z-score),[22],2.52
same,glycan array binding signal (z-score),[23],2.64
same,glycan array binding signal (z-score),[24],-0.622
same,glycan array binding signal (z-score),[25],0.749
same,glycan array binding signal (z-score),[26],2.91
same,glycan array binding signal (z-score),[27],2.19
same,glycan array binding signal (z-score),[28],0.56
same,glycan array binding signal (z-score),[29],-0.752
same,glycan array binding signal (z-score),[30],-1.26
same,glycan array binding signal (z-score),[31],-0.013
same,glycan array binding signal (z-score),[32],-0.447
same,glycan array binding signal (z-score),[33],-0.474
same,glycan array binding signal (z-score),[34],-1.02
same,glycan array binding signal (z-score),[35],0.43
same,glycan array binding signal (z-score),[36],0.26
same,glycan array binding signal (z-score),[37],-0.826
same,glycan array binding signal (z-score),[38],0.415
same,glycan array binding signal (z-score),[39],-0.482
same,glycan array binding signal (z-score),[40],-0.094
same,glycan array binding signal (z-score),[41],-1.44
same,glycan array binding signal (z-score),[42],0.549
same,glycan array binding signal (z-score),[43],12.8
same,glycan array binding signal (z-score),[44],-0.722
